Data taken from the supplement of paper PMC10849652.
About 7,900 targets were measured; listed, in parts, are those with a hit and a random draw of the rest. About 0.6% of all pairs of compound and target were hits.

Compound: C1COCCN1CCN2C3=CC=CC=C3N=C2NC(=O)C4=CC(=CC=C4)[N+](=O)[O-] [IRAK-1-4 Inhibitor I]
Experiment: log2 fold change, soluble protein after heating vs DMSO (PISA); higher = thermal stabilisation; K562 cells, 10 uM, 30 min; active = over 0.2 and 3.5 SD of the protein, either way, in both replicates (recomputed)
Summary of the method: (§1)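 K562 cells at 2×10^6 cells/mL were treated for 30 min with 10 μM compound, and aliquots were heated for 3 min over 48°C-58°C before pooling. Extraction used PBS with 0.5% NP-40 at 4°C, and soluble protein was the supernatant after 21,000xg for 90 min, measured by TMTpro 16plex LC-MS/MS with channel sums equalised. Thermal stability values, relative to control samples and from duplicates, are log2 fold changes.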

Chain of UniProt Q8WUH2 (Q8WUH2 whole entry, looked up): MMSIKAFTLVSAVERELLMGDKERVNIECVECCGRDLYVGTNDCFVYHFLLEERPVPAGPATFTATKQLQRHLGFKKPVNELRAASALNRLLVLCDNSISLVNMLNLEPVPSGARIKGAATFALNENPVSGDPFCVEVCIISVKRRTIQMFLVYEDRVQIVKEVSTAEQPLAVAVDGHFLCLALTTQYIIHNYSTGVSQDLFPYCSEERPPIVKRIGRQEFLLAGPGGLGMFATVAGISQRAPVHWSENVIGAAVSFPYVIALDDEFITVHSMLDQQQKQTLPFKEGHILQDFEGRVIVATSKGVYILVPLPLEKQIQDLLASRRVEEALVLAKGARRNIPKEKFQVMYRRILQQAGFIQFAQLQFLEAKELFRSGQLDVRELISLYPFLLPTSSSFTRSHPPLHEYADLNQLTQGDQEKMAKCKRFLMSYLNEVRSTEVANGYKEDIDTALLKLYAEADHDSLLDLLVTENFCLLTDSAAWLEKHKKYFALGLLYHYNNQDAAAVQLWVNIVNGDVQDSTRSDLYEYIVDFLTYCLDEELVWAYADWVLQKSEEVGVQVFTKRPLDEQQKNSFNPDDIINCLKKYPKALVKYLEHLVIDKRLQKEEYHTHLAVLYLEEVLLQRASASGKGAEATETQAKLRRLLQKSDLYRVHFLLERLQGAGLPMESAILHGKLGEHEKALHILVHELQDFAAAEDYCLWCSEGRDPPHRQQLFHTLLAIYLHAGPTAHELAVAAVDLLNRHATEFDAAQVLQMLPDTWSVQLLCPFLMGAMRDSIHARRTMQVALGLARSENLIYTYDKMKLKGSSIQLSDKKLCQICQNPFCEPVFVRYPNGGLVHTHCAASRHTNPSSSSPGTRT
Chain of UniProt Q92844 (Q92844 whole entry, looked up): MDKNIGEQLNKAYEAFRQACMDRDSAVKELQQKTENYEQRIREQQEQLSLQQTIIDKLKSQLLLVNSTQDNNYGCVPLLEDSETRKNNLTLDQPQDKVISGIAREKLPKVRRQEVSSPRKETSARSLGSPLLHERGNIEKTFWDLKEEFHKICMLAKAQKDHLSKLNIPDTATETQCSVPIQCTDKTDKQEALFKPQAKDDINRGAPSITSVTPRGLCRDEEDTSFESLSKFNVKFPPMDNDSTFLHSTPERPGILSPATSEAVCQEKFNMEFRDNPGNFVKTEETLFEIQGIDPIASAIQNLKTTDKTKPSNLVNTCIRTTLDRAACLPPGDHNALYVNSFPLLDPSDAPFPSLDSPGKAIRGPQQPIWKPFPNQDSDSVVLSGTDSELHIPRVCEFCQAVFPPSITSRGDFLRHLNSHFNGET
Chain of UniProt Q8IY18 (Q8IY18 whole entry, looked up): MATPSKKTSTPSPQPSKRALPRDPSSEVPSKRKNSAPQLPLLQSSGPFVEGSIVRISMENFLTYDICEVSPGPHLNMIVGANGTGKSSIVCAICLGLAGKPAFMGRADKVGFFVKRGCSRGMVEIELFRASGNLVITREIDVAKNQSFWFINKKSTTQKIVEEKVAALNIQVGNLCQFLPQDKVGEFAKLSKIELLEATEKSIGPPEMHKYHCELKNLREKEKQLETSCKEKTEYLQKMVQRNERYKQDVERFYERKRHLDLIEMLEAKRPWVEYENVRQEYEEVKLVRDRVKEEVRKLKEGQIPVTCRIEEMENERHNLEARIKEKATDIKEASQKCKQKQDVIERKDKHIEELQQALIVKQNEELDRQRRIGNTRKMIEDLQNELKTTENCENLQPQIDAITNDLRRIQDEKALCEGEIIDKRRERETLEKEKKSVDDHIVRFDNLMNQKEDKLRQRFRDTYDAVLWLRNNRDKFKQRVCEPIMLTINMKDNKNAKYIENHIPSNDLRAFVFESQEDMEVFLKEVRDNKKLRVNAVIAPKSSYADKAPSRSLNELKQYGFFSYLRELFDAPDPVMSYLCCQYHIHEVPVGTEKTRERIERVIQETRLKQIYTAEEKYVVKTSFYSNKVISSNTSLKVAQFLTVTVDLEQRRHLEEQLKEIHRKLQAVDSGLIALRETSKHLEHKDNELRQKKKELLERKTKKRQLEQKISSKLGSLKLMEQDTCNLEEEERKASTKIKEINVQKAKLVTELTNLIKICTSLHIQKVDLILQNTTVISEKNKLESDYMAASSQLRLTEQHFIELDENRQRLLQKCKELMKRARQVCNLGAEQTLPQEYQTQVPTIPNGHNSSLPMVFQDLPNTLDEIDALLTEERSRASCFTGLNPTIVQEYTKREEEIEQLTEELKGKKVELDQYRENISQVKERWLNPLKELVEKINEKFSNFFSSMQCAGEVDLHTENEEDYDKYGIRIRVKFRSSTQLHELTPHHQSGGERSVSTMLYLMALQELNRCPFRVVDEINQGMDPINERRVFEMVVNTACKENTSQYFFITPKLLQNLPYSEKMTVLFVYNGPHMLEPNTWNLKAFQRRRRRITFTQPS
Chain of UniProt Q9NUY8 (Q9NUY8 whole entry, looked up): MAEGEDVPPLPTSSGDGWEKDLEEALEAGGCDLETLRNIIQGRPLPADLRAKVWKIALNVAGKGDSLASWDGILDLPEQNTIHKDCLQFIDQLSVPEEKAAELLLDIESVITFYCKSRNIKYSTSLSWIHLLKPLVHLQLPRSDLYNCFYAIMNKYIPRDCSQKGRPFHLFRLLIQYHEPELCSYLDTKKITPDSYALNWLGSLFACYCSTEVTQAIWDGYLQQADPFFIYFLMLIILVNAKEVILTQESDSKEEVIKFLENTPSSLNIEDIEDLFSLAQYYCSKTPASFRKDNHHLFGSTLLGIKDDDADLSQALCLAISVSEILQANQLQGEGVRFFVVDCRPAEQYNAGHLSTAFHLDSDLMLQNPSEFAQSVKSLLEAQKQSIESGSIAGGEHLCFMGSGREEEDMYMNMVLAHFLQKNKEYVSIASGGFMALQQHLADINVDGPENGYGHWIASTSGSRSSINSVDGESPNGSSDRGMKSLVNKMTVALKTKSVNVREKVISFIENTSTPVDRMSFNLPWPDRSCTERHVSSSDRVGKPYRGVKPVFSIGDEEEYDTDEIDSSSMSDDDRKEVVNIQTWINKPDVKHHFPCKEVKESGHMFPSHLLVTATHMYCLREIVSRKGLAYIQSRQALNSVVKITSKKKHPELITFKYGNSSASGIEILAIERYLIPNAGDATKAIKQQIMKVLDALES
Chain of UniProt Q9NYB0 (Q9NYB0 whole entry, looked up): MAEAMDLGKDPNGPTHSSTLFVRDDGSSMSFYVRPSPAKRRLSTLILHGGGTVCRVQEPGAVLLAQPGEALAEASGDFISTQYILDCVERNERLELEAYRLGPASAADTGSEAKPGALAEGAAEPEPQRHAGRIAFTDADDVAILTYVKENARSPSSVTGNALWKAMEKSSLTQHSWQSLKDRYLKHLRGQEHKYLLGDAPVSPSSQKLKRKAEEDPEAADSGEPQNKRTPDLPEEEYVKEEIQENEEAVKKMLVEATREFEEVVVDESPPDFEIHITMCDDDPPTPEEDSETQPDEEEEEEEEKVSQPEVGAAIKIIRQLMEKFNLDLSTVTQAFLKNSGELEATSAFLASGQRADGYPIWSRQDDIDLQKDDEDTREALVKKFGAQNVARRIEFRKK
Chain of UniProt Q9Y5X3 (Q9Y5X3 whole entry, looked up): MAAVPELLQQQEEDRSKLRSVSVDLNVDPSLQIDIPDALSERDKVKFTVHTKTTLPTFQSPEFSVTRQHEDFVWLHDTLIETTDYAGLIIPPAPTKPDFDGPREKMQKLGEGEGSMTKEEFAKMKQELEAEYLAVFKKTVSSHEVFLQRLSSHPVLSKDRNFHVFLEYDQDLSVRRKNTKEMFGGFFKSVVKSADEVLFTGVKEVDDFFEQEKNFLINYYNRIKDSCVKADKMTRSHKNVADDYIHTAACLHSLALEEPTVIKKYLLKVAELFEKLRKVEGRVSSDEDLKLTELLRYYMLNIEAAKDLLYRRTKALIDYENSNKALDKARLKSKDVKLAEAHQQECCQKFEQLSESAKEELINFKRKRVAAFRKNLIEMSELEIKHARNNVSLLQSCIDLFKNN
Chain of UniProt O00506 (O00506 whole entry, looked up): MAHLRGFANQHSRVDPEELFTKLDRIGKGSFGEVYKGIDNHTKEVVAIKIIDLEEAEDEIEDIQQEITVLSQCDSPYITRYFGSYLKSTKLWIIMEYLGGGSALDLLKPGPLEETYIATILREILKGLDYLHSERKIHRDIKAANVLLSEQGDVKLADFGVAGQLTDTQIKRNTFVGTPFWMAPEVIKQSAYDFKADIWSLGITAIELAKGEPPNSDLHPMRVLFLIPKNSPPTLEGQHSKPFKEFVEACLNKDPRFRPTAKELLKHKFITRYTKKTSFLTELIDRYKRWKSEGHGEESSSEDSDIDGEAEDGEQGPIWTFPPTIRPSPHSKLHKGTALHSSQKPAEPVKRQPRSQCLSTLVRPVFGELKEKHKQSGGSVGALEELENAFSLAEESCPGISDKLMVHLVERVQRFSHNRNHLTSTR
Chain of UniProt Q969Z0 (Q969Z0 whole entry, looked up): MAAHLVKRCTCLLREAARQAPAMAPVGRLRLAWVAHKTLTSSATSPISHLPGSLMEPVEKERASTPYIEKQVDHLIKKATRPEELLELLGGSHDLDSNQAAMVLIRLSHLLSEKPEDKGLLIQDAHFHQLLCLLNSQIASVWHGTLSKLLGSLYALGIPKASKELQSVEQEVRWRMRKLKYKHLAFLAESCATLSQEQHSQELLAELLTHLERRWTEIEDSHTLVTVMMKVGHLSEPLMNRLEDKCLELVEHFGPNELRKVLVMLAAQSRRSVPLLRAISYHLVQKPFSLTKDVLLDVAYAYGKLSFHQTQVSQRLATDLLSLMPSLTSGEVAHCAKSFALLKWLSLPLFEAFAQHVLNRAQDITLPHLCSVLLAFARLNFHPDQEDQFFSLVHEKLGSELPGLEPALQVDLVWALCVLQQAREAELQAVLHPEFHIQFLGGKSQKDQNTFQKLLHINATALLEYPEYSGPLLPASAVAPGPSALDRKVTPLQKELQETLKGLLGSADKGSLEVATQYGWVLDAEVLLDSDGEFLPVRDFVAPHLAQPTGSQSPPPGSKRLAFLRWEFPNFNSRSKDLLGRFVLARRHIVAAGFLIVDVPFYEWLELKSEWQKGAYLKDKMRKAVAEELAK

log2 fold change, inactive:
TBC1D23 (UniProt Q9NUY8) 0.062
SMAP2 (UniProt Q8WU79) 0.04
SNX5 (UniProt Q9Y5X3) 0.042
SNX9 (UniProt Q9Y5X1) -0.011
SRPRB (UniProt Q9Y5M8) -0.021
TANGO6 (UniProt Q9C0B7) -0.117
TGFBRAP1 (UniProt Q8WUH2) -0.088
TANK (UniProt Q92844) -0.035
TBRG4 (UniProt Q969Z0) -0.031
TERF2IP (UniProt Q9NYB0) -0.023
STK25 (UniProt O00506) 0.051
SLC27A4 (UniProt Q6P1M0) -0.042
SMC5 (UniProt Q8IY18) 0.041
SLC30A7 (UniProt Q8NEW0) 0.035

Compound: C=CC(=O)N1CCC[C@@H](n2nc(-c3ccc(Oc4ccccc4)cc3)c3c(N)ncnc32)C1 [ibrutinib]
Experiment: as above
Summary of the method: as §1

log2 fold change, inactive:
TIMM13 (UniProt Q9Y5L4) 0.012
SLC25A38 (UniProt Q96DW6) -0.001
SMARCA5 (UniProt O60264) -0.135
TEX30 (UniProt Q5JUR7) 0.08
SMG1 (UniProt Q96Q15) 0.021
SNRPD3 (UniProt P62318) -0.006
SUPT5H (UniProt O00267) -0.068
SPAST (UniProt Q9UBP0) -0.015
TBCD (UniProt Q9BTW9) -0.019
SMAP (UniProt O00193) -0.063
SPR (UniProt P35270) 0.04
TAOK3 (UniProt Q9H2K8) 0.002
SP3 (UniProt Q02447) 0.003
STOM (UniProt P27105) 0.019
TJP1 (UniProt Q07157) 0.03
SLC30A10 (UniProt Q6XR72) -0.08
SPCS2 (UniProt Q15005) -0.037
TM9SF4 (UniProt Q92544) 0.008
STAT5B (UniProt P51692) -0.146
SRSF10 (UniProt O75494) 0.07
SNX12 isoform 1 (UniProt Q9UMY4) -0.007
TBC1D15 isoform 3 (UniProt Q8TC07) -0.021
SYMPK (UniProt Q92797) -0.087
TBC1D23 (UniProt Q9NUY8) -0.02
SMAP2 (UniProt Q8WU79) -0.027
SNX5 (UniProt Q9Y5X3) 0.019
SNX9 (UniProt Q9Y5X1) 0.025
SRPRB (UniProt Q9Y5M8) 0.004
TANGO6 (UniProt Q9C0B7) -0.077
TGFBRAP1 (UniProt Q8WUH2) -0.067
TANK (UniProt Q92844) 0.087
TBRG4 (UniProt Q969Z0) 0
TERF2IP (UniProt Q9NYB0) -0.009
STK25 (UniProt O00506) -0.067
SLC27A4 (UniProt Q6P1M0) 0.022
SMC5 (UniProt Q8IY18) 0.062
SLC30A7 (UniProt Q8NEW0) 0.063
